Hits are enriched below; roughly 1.8% of the tested compounds scored in any of these assays.
Imprint erasure = induces erasure of genomic imprints in mouse ES cells; mouse ES Peg3-LacZ reporter, beta-gal luminescence, 40 h; Potency, µM (highest dose often 60.7 µM), for the others: at the highest dose activity change, positive = activation, actives largely listed as activators; actives 0.02% (n = 110,000); AID 1948
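Readout: BetaGlo luminescence (5 min, room temp) for LacZ from the normally silent maternal Peg3 allele in female Peg3LacZ-Neo ES cells. Cells 300/well, 40 h, 37C, 5% CO2. Data normalized per plate to negative controls.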
p53ts 32C tox = p53ts cell cytotoxicity, permissive temperature; H1299-p53A138V at 32C, ATP luminescence viability, 24 h; Potency, µM (doses to about 46.1 µM), without a hit: top-dose activity change, negative = cytotoxicity, actives largely listed as cytotoxic; actives 0.93% (n = 130,000);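 further: 0% = DMSO and -100% = full killing by reference compound; nearly all actives have a fitted effect of over 55% in size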
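ATP-content luminescence (ATPlite) read-out after 24 h compound exposure at 32C in H1299-p53A138V cells (600/well). Tested up to 46 uM. Normalized to DMSO (0%) and 100 uM tamoxifen (100% killing); Hill-fit AC50.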
p53ts 39C kill = cytotoxicity in p53ts cells at nonpermissive temperature. H1299-p53A138V viability at 39C, ATP luminescence, 24 h. Potency, µM (series often up to 46.1 µM), for the others: at the top dose activity change, negative = cell killing, usual class: cytotoxic. actives 1.5% (n = 130,000). AID 902; further: on the % scale 0 is the no-effect control and ±100 the full control effect; nearly all actives have a fitted effect of over 55% in size
IkB signaling = inhibitors of IkB signaling in ABC-DLBCL cells | Potency, µM (top dose mostly 57.1 µM), for the others: at the top dose IkBa stabilization activation | ABC-DLBCL IkBa-CBG/CBR dual luciferase ratio, 4 h; response scale: scaled: untreated 0%, proteasome inhibitor 100% | actives 0.04% (n = 110,000); active means well fitted curve in the direction sought with a large enough effect in the signal ratio, not every such curve was filed as active; inconclusive means small, poorly fitted or top-dose-only effect, or a change in a side signal; the % refers to the signal ratio;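 further: the direction sought is a rising ratio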
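In this assay, an IκBα–CBG68 fusion accumulates when IKK-driven degradation is blocked; native CBR normalizes for cell number. OCI-Ly3 cells were treated 4 h with compound and doxycycline, then green and red light read after Chroma-Glo addition.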
Numbers without * were called inactive; ? = inconclusive; nt = no result given; [ ] = remark or other dose. Unless noted, the call rests on the fitted dose curve; in most records, active means well fitted curve in the direction sought with a large enough effect; inconclusive means small, poorly fitted or top-dose-only effect, or another doubt; inactive means no such curve, though single readings can be large; an effect the other way counts as inactive or inconclusive. Potency means the concentration at half of the fitted maximal effect.

SMILES | Imprint erasure | p53ts 32C tox | p53ts 39C kill | IkB signaling
O=C(OCc1cc(=O)n2nc(-c3cccs3)sc2n1)c1cccc(F)c1 | -16%[10.9 µM] | 3% | -17% | 0%
CCCCCCCCCCCCC/C=C\[C@@H](O)[C@H](CO)NC(C)=O | 1% | 25% | 32µM* | 0%
O=C(NCc1ccccc1)c1ccc(CSc2nc3cccnc3n2Cc2cccc(F)c2)cc1 | nt | -15% | nt | nt
CCOc1ccccc1C(=O)N1CCN(CCc2ccccn2)CC1 | -6%[10.9 µM] | 9% | -8% | 1%
CCC(=O)NC(c1ccccc1OC)c1ccc2cccnc2c1O (stereo not drawn) | nt | -2% | -18% | nt
COc1ccccc1NC(=O)c1cc2ccc3cccnc3c2[nH]1 | -12%[10.9 µM] | 10µM* | 7.9µM* | 15%
CCOC(=O)N1CCC2(CC1)OC(=O)C(C)=C2C(=O)NCc1cccc(F)c1 | nt | -4% | nt | nt
Oc1c(C(Nc2nc3ccccc3s2)c2ccco2)ccc2cccnc12 (stereo not drawn) | -34% | 0% | ? | ?
COc1cccc(-c2cc(NCc3cccs3)ncn2)c1 | -47% | 25µM* | ? | -1%[11.4 µM]
C=CC1=C(C)C2=NC1=CC1=NC(=CC3=NC(=CC4=NC(=C2)C(C)=C4CCC(=O)O)C(CCC(=O)O)=C3C)C(C=C)=C1C.[Zn] | -19% | -7% | -18% | 0%
COc1ccc(OC)c(S(=O)(=O)Nc2cccc(-c3ccc(N4CCCCC4)nn3)c2)c1 | 13%[10.9 µM] | -3% | ? | -1%
O=C(Nc1cccnc1)c1cc(-c2cccc(Cl)c2)on1 | 8%[10.9 µM] | 6% | 23% | ?
Clc1cccc(-n2ncc3c(NC4CCCCC4)ncnc32)c1 | -13%[10.9 µM] | ? | 13µM* | ?
COc1cc(S(=O)(=O)n2c(C)nc3ccccc32)ccc1F | 9% | -6% | 8% | 4%
N#Cc1cc2c(nc1SCC(=O)Nc1nccs1)CCCCC2 | -12% | ? | ? | 0%
CCc1ccc(S(=O)(=O)Nc2cccc(-c3ccc(N4CCC(C)CC4)nn3)c2)s1 | 6%[10.9 µM] | 13µM* | 10µM* | ?
COc1cc(NS(=O)(=O)c2ccc(C)cc2)c2ncccc2c1 | -24% | 8% | -21% | 1.3µM*
CCc1ccc(NC(=O)Cn2c(=O)n(-c3ccccc3)c(=O)c3ccc(C(=O)NCc4ccc5c(c4)OCO5)cc32)cc1 | -8%[10.9 µM] | -21% | 16µM* | 1%
O=C(COc1ccc(Cl)cc1Cl)NC(=O)N1CCCCC1 | -5% | 13µM* | ? | 2%
CCCCCCC1Cc2cc(OC)c(OC)cc2C(C(C(=O)OCC)C(=O)OCC)O1 (stereo not drawn) | nt | 3%[9.22 µM] | -5%[9.22 µM] | nt
CCOc1ccc2nc(-c3ccccc3)[nH]c2c1 | -88% | 6.3µM* | 5µM* | ?
Cc1ccc(C(O)c2nc3ccccc3n2C(C)C)cc1 (stereo not drawn) | 5% | 7% | 15% | -4%
CN(Cc1ccco1)c1cc(-c2cccc(C#N)c2)ncn1 | -7% | 3% | -7% | -1%[11.4 µM]
Cc1cc(C)n(-c2ccc(C(=O)Nc3sccc3C(N)=O)cc2)n1 | -51% | ? | ? | ?
COC(=O)c1c(NC(=O)c2ccc(C)o2)sc2c1CCCCC2 | -34% | -13% | -28% | 9%
SMILES | Imprint erasure | p53ts 32C tox | p53ts 39C kill | IkB signaling
COc1ccc2[nH]c3nc(SCc4nnc(-c5ccccc5)o4)nnc3c2c1 | -16% | -3% | -24% | 1%
CCOc1ccccc1CNC(=O)c1oc2ccc3c(c2c1C)C(=O)CC(C)(C)O3 | -17%[10.9 µM] | 0% | -20% | -1%
CCOc1ccc(-c2cc(C(=O)NCCCN3CCN(CC)CC3)c3ccccc3n2)cc1 | -14% | 13µM* | 13µM* | -1%
Cc1ccc2nc(/C(C#N)=C/c3cccc(Br)c3)[nH]c2c1 | -13%[10.9 µM] | ? | -25% | -2%
Cc1nn(C(C)C(=O)NC2CCC(C)CC2)c(=O)c2c1sc1ccccc12 (stereo not drawn) | -30%[10.9 µM] | 11µM* | 10µM* | ?
N=c1n(CCO)c2ccccc2n1CCOc1ccc(F)cc1 | -15%[10.9 µM] | -10% | -13% | ?
O=C(Nc1cccc(-c2cn3ccsc3n2)c1)c1ccccc1 | 2% | ? | 16µM* | ?
CCOc1ccc(-c2cc(CCCC(=O)Nc3cc(OC)ccc3OC)no2)cc1 | -8% | 3% | -6% | ?
CCOc1ccc(-c2cc(CCCC(=O)Nc3cccc(OC)c3)no2)cc1 | -45% | 3% | 0% | 3.2µM*
CCc1cccc(NC(=O)c2ccc3c(=O)n4nc(Nc5ccccc5OC)sc4nc3c2)c1 | -18%[10.9 µM] | 3.2µM* | 5µM* | 0%
Cc1ccc(OCC(=O)NCC2(N3CCOCC3)CCCCC2)cc1C | -11%[10.9 µM] | -2% | 9% | ?
CC(C)C(=O)NC(c1ccco1)c1ccc2cccnc2c1O (stereo not drawn) | -31% | -19% | 4µM* | ?
CCCCN(CC)S(=O)(=O)c1ccc(C(=O)Nc2nnc(-c3cccs3)o2)cc1 | -33% | ? | 13µM* | ?
O=C(c1cc2ccc3cccnc3c2[nH]1)N1CCCCC1 | -79%[10.9 µM] | 1.6µM* | 0.63µM* | ?
Cc1cc(C)c2sc(N(Cc3cccnc3)C(=O)CCS(=O)(=O)c3ccccc3)nc2c1 | 19%[10.9 µM] | -1% | 16µM* | 1%
CC(=O)Nc1ccc(N/C=C/C(=O)c2ccc(C)o2)cc1 | ? | -28% | -22% | 0%
CCC1SC(=NC(=O)c2ccc(Cl)c(Cl)c2)NC1=O (stereo not drawn) | -71% | 7.9µM* | 7.9µM* | ?
Cc1cc(C)nc(SC2=CS(=O)(=O)c3ccccc32)n1 | -27% | -30% | ? | ?
COc1ccc(C(=O)N=c2nc3ccccn3s2)cc1 | -73% | 0.79µM* | 0.32µM* | ?
C=CC1=C(C(=O)O)N2C(=O)[C@@H](NC(=O)C(N=O)c3csc(N)n3)[C@H]2SC1 (stereo partly drawn) | -2% | nt | nt | nt
COc1ccc(CC(=O)Nc2cc(-c3nc4cccnc4s3)ccc2C)cc1 | -17%[10.9 µM] | ? | 13µM* | 0%
CCOc1ccc(S(=O)(=O)Nc2cccc(-c3ccc(N4CCC(C)CC4)nn3)c2)cc1 | -8%[10.9 µM] | 10µM* | 10µM* | 2%
CCOC(=O)CCN1C(=O)[C@H]2[C@H]3[C@H](O)[C@H](O)C/C(=N/OC[C@@H](O)COCc4ccco4)[C@H]3CC[C@@H]2C1=O | nt | 10%[9.22 µM] | 2%[9.22 µM] | nt
Cc1cc(C)c(Cn2c(C(O)c3ccccc3)nc3ccccc32)c(C)c1 (stereo not drawn) | 25%[10.9 µM] | -16% | 3.2µM* | ?
COc1ccc(OC)c(S(=O)(=O)n2ccnc2)c1 | -5% | 4% | 6% | -2%
CN(C)CCC(=O)[C@@]1(O)CC[C@H]2[C@H]3CC=C4C[C@@H](O)CC[C@]4(C)[C@H]3CC[C@]21C | -28%[10.9 µM] | 9%[9.22 µM] | -5%[9.22 µM] | 5µM*
Cc1[nH]n(-c2ccccc2)c(=O)c1/C=N\NC(=O)C1COc2ccccc2O1 (stereo not drawn) | nt | nt | 14µM* | nt
CCCCN1C(=O)C(O)(CC(=O)c2ccc(CC)cc2)c2cc(Br)ccc21 (stereo not drawn) | 6%[10.9 µM] | ? | ? | 17%

Compound activity deposited in PubChem BioAssay by National Center for Advancing Translational Sciences (NCATS).
